Screening data: PubChem BioAssay, several laboratories
An excerpt weighted towards active compounds, which were near 2.7% of everything screened.
MsrA inh – bovine MsrA enzyme inhibitors, primary screen, biochemical, absorbance, HTS | Methionine sulfoxide reductase A (Bos taurus) | purified bovine MsrA, absorbance read-out | inhibition, % at 15.5 µM | actives 0.75% (n = 360,000)
rCAG binder – binders of r(CAG) RNA repeats, primary screen, biochemical, fluorescence | AID 651821, 2012 | actives 1.3% (n = 370,000) | inhibition, % at 3 µM | r(CAG) RNA repeat, TO-PRO-1 dye displacement fluorescence;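 active = inhibition above the plate cutoff, the mean of all test compounds on that plate plus 3 SD, cut at about 35% in these data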;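 note: higher means more dye released from RNA so lower well fluorescence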
NadD inh – inhibitors of S. aureus NadD, primary screen, biochemical, colorimetric, uHTS; Nicotinate-nucleotide adenylyltransferase NadD (Staphylococcus aureus N315); purified NadD enzyme, colorimetric absorbance read-out; inhibition, % at 20 µM; actives 0.78% (n = 360,000); in the data active = inhibition above about 26%
bovine MsrA act – bovine MsrA enzyme activators, primary screen, biochemical, absorbance, HTS; AID 602163, 2012; activation, % at 10.6 µM; purified bovine MsrA, absorbance read-out; Methionine sulfoxide reductase A (Bos taurus); actives 0.3% (n = 360,000); in the data active = activation above about 7.5%
MsrA inh confirm – bovine MsrA inhibitors, retest, confirmation, biochemical, absorbance, HTS; shares compounds with MsrA inh; purified bovine MsrA, absorbance read-out; inhibition, % at 15.5 µM; actives 41% (n = 2,300); AID 651822, 2012;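 note: coupled to thioredoxin reductase with NADPH and selenocystamine and DMSO as substrate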
A number is an active result; - = inactive; . = not tested or not shown. Cut-off read from the data, not from the text of the source, unless noted: active = inhibition above about 4.5%; inactive = the rest.

SMILES	MsrA inh	rCAG binder	NadD inh	bovine MsrA act	MsrA inh confirm
COc1ccc(/C=N/NC(=O)c2c(C)nc3ccc(Cl)cn23)cc1OC	6.2	-	-	-	5.3
N#C/C(C(=O)N1CCOCC1)=C1\Nc2ccccc2S1	7.9	-	-	-	5.7
CN(C)/C=N/c1ncc(C(=O)c2ccccc2)s1	5.6	-	-	-	4.7
S=C(NCCCN1CCOCC1)N1CCN(c2cccc(Cl)c2)CC1	-	-	-	-	.
O=C(N/N=C/c1ccc2c(c1)OCO2)c1cccs1	6.1	-	-	-	-
Cc1cc(-c2ccc(/C=N/n3cnnc3)o2)ccc1Cl	4.8	-	-	-	-
COc1ccc(-c2cc(=O)oc3c(C)c(O)ccc23)cc1	12	-	-	-	-
CO/N=C/NC(=O)NOCc1ncc(C(F)(F)F)cc1Cl	-	-	-	-	.
CC1(C)C2CCC(CN=C(N)CSS(=O)(=O)O)C1C2 (stereo unspecified)	21	-	-	-	8.8
Cc1[nH]c2ccccc2c1C(C#N)(C#N)C1C(=O)c2ccccc2C1=O	47	-	-	-	46
CCCc1cc(=O)n2[nH]c(C)c(-c3ccccc3)c2n1	-	-	-	-	.
COCCCN1C(=O)CC(C(=O)OC)=C1C	-	-	-	-	.
O=C(N/N=C/c1ccco1)c1cc2ccccc2o1	6.0	-	-	-	7.6
COc1ccc(-n2nnc3c(SC(C(C)=O)C(=O)N(C)C)ncnc32)cc1 (stereo unspecified)	5.4	-	-	-	-
C[C@H]1CN([C@@H](C)CO)C(=O)CCCn2nncc2CO[C@H]1CN(C)S(=O)(=O)c1ccc(C#N)cc1	-	-	-	-	.
COc1cc(/C=C(\CCC(=O)O)c2nc3ccccc3s2)ccc1OCC(=O)Nc1c(Cl)cccc1Cl	-	-	-	-	.
COc1ccccc1NS(=O)(=O)c1cc(NC(=O)C(C)C)ccc1N1CCCCC1	-	-	-	-	.
CCOc1ccc(/C=C/C2=NNC(=O)CC2)cc1	6.7	-	-	-	-
O=C(Cn1ccc(C(F)(F)F)n1)N/N=C/c1ccc(N2CCOCC2)cc1	5.2	-	-	-	-
COc1ccc(OC)c(/C=N/NC(=O)C(O)c2ccccc2)c1 (stereo unspecified)	-	-	-	-	.
Cc1c(NC(=S)N/N=C/C=C/c2ccc([N+](=O)[O-])cc2)c(=O)n(-c2ccccc2)n1C	9.8	-	-	-	4.9
CCc1ccc(NC(=O)N2CCCCCC2)cc1	-	-	-	-	.
Cc1ccc(C)c(OCC(=O)N/N=C\c2cccn2C)c1	5.1	-	-	-	-
CCN(CCNC(=O)[C@H]1C=C(OC)C(=O)C[C@H](c2ccccc2)[C@H]1C)C(C)=O	.	-	.	.	.
CC(Nc1nc2ccccc2n2cnnc12)c1ccccc1 (stereo unspecified)	12	-	-	-	7.2
SMILES	MsrA inh	rCAG binder	NadD inh	bovine MsrA act	MsrA inh confirm
CCCCN1C(=O)C(CC(=O)NCCCN(C)C)CC(C(=O)N2CCCCCC2)=C1C (stereo unspecified)	-	-	-	-	.
Cc1ccc(NC2=C/C(=N/S(=O)(=O)c3cccs3)c3ccccc3C2=O)cc1	14	-	-	-	24
O=C(NCc1ccco1)c1ccccc1NS(=O)(=O)c1ccc(Cl)s1	-	-	-	-	.
CCOC(=O)N1CCC2(CC1)C(C#N)=C(N)Oc1n[nH]c(C)c12	-	-	-	-	.
Cc1cc[n+](-c2[nH]c(=O)sc2/C=N/N=C(\[O-])c2ccccc2)cc1C	4.7	-	-	-	-
O=C(NCCc1ccc(F)cc1)c1ccc2c(c1)ncn2C1CCCCC1	.	-	.	.	.
Cn1cc(C(=O)N/N=C/c2cccs2)c2ccccc21	5.2	-	-	-	5.2
CN(CC(=O)Nc1cc(C(F)(F)F)ccc1-n1cncn1)Cc1ccccc1N1CCOCC1	-	-	-	-	.
Cc1occc1-c1nnc(-c2cc([N+](=O)[O-])cc([N+](=O)[O-])c2)o1	7.7	-	-	-	-
COC(=O)c1cc2c(n1S(=O)(=O)c1ccc(C)cc1)C(=O)C(=O)c1[nH]cc(C(=O)OCc3ccccc3)c1-2	.	.	-	-	.
Cn1cc(C(=O)N/N=C/C(Br)=C/c2ccccc2)ccc1=O	6.7	-	-	-	5.7
Cn1cc(C(=O)N/N=C/C=C/c2ccccc2)ccc1=O	9.7	-	-	-	5.1
CN1/C(=C\C=Nc2cc(S(=O)(=O)N3CCOCC3)ccc2N2CCOCC2)C(C)(C)c2ccccc21	7.6	-	-	-	-
CCOc1cc(/C=C2/NC(=O)NC2=O)cc(Br)c1OCc1ccc(C(=O)O)cc1	6.2	-	-	-	-
